Laboratory results from PubChem BioAssay AID2650 (Broad Institute, 2010).
In all, about 320,000 compounds went through this assay and about 320 (0.1%) were called active. The sample as a whole holds a higher share of actives than the screen did. Values without a mark were called inactive.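 Rule for the calls: active = more than half of replicates show inhibition above 20%; inconclusive = some but at most half of replicates above 20% inhibition; inactive = no replicate shows inhibition above 20%.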

These molecules were tested against Glycogen synthase kinase-3 alpha (Homo sapiens) (UniProt P49840) (assay: blockers of GSK3A enzyme activity – biochemical, luminescence, cell-free homogeneous, HTS, primary screen (AID 2650;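 note: GST-tagged GSK-3 alpha with peptide substrate and 25 µM ATP; 0% = DMSO neutral wells and 100% = GW8510 positive control wells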)). Details: GSK-3 alpha kinase, ADP-Glo luminescence, 60 min; at 10 µM; hits give high values.
Glycogen synthase kinase-3 alpha (Homo sapiens), sequence (P49840 whole entry, looked up): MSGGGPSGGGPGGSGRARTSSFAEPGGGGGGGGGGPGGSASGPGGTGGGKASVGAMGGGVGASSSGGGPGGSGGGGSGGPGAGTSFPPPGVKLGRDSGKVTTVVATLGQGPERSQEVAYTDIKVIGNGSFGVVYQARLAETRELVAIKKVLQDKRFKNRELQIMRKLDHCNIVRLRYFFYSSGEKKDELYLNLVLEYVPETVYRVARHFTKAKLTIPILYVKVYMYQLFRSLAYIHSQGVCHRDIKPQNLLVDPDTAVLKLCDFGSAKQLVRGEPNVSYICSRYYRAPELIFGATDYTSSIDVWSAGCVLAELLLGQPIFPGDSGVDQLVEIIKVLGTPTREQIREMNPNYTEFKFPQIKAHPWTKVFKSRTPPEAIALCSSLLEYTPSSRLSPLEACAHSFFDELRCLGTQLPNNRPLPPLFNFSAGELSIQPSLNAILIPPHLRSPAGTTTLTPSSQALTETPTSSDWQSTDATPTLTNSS

SMILES	inhibition
Brc1ccc(/C=N/N2CCN(C3c4ccccc4-c4ccccc43)CC2)s1	-1%
COc1cccc(CNC(=O)C2CCCN(c3ncnc4c3nc3n4CCCCC3)C2)c1 (stereo not drawn)	0.554%
CCOC(=O)/C=C/c1ccc(C(F)(F)F)cc1S(=O)(=O)NC(C)(C)C	0.204%
Cc1c(OC(C)C(=O)NCC2CCC(C(=O)O)CC2)ccc2c1oc(=O)c1ccccc12 (stereo not drawn)	2.24%
CCCn1c(N)c(N(CCOC)C(=O)C2CCCC2)c(=O)[nH]c1=O	-0.139%
Oc1ccc(-c2nncn2-c2ccccc2)cc1	53.7% (active)
COC(=O)C1=C[C@@H](C(=O)OC)[C@@H]2C3=C(C(=O)[C@]2(C)NC(=O)c2ccccc2)[C@H](C)n2c(=O)n(C)c(=O)n2[C@@H]3C1	-1.38%
COCCNC(=S)N(CCc1c(C)[nH]c2ccc(C)cc12)Cc1cccnc1	-0.86%
CCc1ccccc1NC(=O)CSc1nnc(-c2ccncc2)o1	0.246%
CC1CCCN(C(=O)CN2C(=O)c3ccccc3S2(=O)=O)C1 (stereo not drawn)	-0.713%
CC(C)(C)c1nc(NCC2CCCO2)c2nnn(Cc3ccccc3)c2n1 (stereo not drawn)	-0.49%
O=c1c2c3c(sc2n(CCN2CCCC2)c(=O)n1Cc1ccccc1)CCCCC3	0.297%
O=C(c1ccc(N2CCOCC2)c([N+](=O)[O-])c1)N1CCN(c2ccccc2F)CC1	-2.69%
COc1cc(OC)cc(-c2cc3ccc(F)cc3cn2)c1	-0.558%
O=C(NCc1csc(-c2cccs2)n1)C1CC1	0.318%
CCn1c(SC)nc(O)c(C(c2ccc(OC)c(O)c2)c2c(O)nc(SC)n(CC)c2=O)c1=O	-6.95%
C=CCC[C@H](Cc1ccc(F)cc1)C(=O)OC[C@@H](NC(=O)[C@@H](CC=C)CC(=O)N[C@H](CO)Cc1ccccc1)C(C)(C)C	-1.79%
CC(C)n1cnc2c(NCc3ccccc3)cc(N[C@@H](CO)Cc3ccccc3)cc21	-3.52%
N#Cc1c(-c2ccccc2)cc(-c2ccccc2)nc1SCC(=O)O	-8.49%
COCCNc1nc(N)c([N+](=O)[O-])c(NCCO)n1	53.1% (active)

SMILES	inhibition
Cc1cc(/C=N/Nc2ccc([N+](=O)[O-])cn2)c(C)n1-c1cccc(C(=O)O)c1	26.6%
O=C(Nc1cccc(Cl)c1N1CCOCC1)c1cccnc1	1.42%
CC(C)c1nnc(NC(=O)COC(=O)/C=C/c2ccc([N+](=O)[O-])cc2)s1	0.211%
Cc1ccc(CNCc2ccc3c(c2)OCO3)c(C)c1	-0.957%
COc1cc2c(cc1OC)CC1(CCCCC1)N=C2	0.717%
Nc1nc(NCCCN2CCOCC2)nc(Nc2ccccc2)c1[N+](=O)[O-]	90.9% (active)
COc1ccc(NC(=O)c2cc([N+](=O)[O-])ccc2NC(=O)CNC2CCCCC2C)c(OC)c1 (stereo not drawn)	-2.82%
O=C(COC(=O)Cc1ccc(Br)cc1)Nc1ccc(N2CCOCC2)cc1	-2.2%
Cc1noc(/C=C/c2ccco2)c1S(=O)(=O)N1CCC(C(=O)N2CCc3ccccc32)CC1	-1.67%
CC(C)CCNC(=O)c1ccc2c(Cl)c3c(nc2c1)CCC3	1.16%
OCCCNc1nccc(-c2cc(Nc3cccc(Cl)c3)ncn2)n1	89.3% (active)
Cc1ccc(N2C(=O)CC(N3CCSCC3)C2=O)c(C)c1 (stereo not drawn)	-1.07%
NC1=NC[C@@H](Cc2ccc(O)cc2)N1CC1CCCCC1	1.17%
CC(C)(C)OC(=O)C[C@@H]1C/C=C\C[C@H](CC(=O)N[C@@H](CO)Cc2ccccc2)C(=O)N[C@H](Cc2ccccc2)COC1=O	0.493%
c1ccc2c(NCC3CCCO3)nc(-c3ccncc3)nc2c1 (stereo not drawn)	4.61%
CCCCOC(=O)Nc1sc2nc(C)cc(C)c2c1-n1cccc1	3.59%
Cc1cc(C)c(S(=O)(=O)n2cc(C(C)C(N)C(=O)O)c3ccccc32)c(C)c1 (stereo not drawn)	-2.93%
O=C1/C(=C/c2ccc3c(c2)OCO3)Oc2cc(OCC(=O)N3CC(O)C[C@H]3C(=O)O)ccc21 (stereo partly drawn)	58.3% (active)
CC(=O)N1CCc2cc(S(=O)(=O)NC3CCCCC3)ccc21	1.13%
CN(C)Cc1c(O)ccc2c(=O)c(-c3ccccc3Cl)coc12	0.391%

SMILES	inhibition
COc1ccc(C(=O)NCc2ccccc2C)cc1S(=O)(=O)NC1CCCC1	-2.96%
CCCNC(=S)N1CCC(NC(=O)C23CC4CC(CC(C4)C2)C3)CC1	-1.14%
COC(=O)[C@]1(Cc2ccccc2)N[C@H](CN(C)S(=O)(=O)c2ccc(F)cc2)[C@@H]2C(=O)N(Cc3ccccc3)C(=O)[C@@H]21	-4.02%
CC(C)(C)c1ccc(/C=C/C(=O)NCCCn2ccnc2)cc1	1.07%
CCc1ccc(C(=O)COC(=O)c2ccco2)cc1	-0.284%
CCn1cc(S(=O)(=O)c2cccc(C)c2)c(=O)c2cc(F)c(N3CCN(C)CC3)cc21	-1.82%
CC1=C(C(=O)NC2CC(C)(C)Cc3c2cnn3-c2ccc(C)cc2)OCCO1 (stereo not drawn)	-2.77%
O=C(CN1CCN(c2ccc(O)cc2)CC1)NC1CCCc2ccccc21 (stereo not drawn)	-2.3%
Cc1ccccc1C(=O)N1CCC(C(=O)Oc2ccc(C#N)cc2)CC1	3.01%
C=CCNC(=O)C1CC=CCC1C(=O)O (stereo not drawn)	3.88%
Cc1cc(C)nc(NS(=O)(=O)c2ccc(N3C(=O)C4CCCCC4C3=O)cc2)n1 (stereo not drawn)	1.53%
OCCC1CN(Cc2cccc(OC3CCCC3)c2)CCN1Cc1ccsc1 (stereo not drawn)	-2.02%
O=C(O)C1=CCCN(CCON=C(c2ccccc2)c2ccccc2)C1	-1.9%
COc1ccc(Cc2n[nH]c(=S)n2NC(=O)Nc2ccc(C)cc2)cc1	-4.11%
Cc1ccc(NS(=O)(=O)c2cn(C)c(=O)n(C)c2=O)c(C)c1	-0.792%
Cc1ccc(NC(=O)CN(C)C(=O)c2ccc(Cl)c(S(=O)(=O)NCc3ccco3)c2)cc1	-2.08%
Cc1ccc(NC(=O)C2CCC(C(C)(C)C)CC2)cc1S(=O)(=O)N1CCOCC1 (stereo not drawn)	-0.864%
CC(=O)N1CC(=O)N(CC(=O)Nc2ccc(Br)cc2)C1=S	2.4%
